Reference: PubChem BioAssay (NCATS)
Results filed as inconclusive are left out. The source made the active and inactive calls. Calls come from the whole dose curve; as a rule, active = well fitted curve in the direction sought with a large enough effect; inconclusive = small, poorly fitted or top-dose-only effect, or another doubt; inactive = no such curve, though single readings can be large; an effect the other way counts as inactive or inconclusive.

Assays:
[1] = biological target: Glutathione peroxidase 1 (Homo sapiens) (UniProt P07203); assay: Primary qHTS Assay for Inhibitors of Recombinant Selenoprotein Glutathione Peroxidase 1 (GPX1) (AID 1845191); note: nearly all actives have a fitted effect of over 65% in size; for activity, negative = inhibition: % is set by controls: 0 for no effect and ±100 for the full control effect
Method in brief: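 GR-coupled assay: compounds preincubated 30 min at room temperature with GPX1, then reaction started with CHP; final 10 nM GPX1, 1 mM GSH, 0.5 mM CHP, 0.5 mM NADPH, 100 nM GR, 0.01% BSA, pH 7.5 Tris buffer. NADPH fluorescence (340/450 nm) read at 0 and 15 min.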

[2] = biological target: Phospholipid hydroperoxide glutathione peroxidase GPX4 (Homo sapiens) (UniProt P36969); assay: Primary qHTS Assay for Inhibitors of Recombinant Selenoprotein Glutathione Peroxidase 4 (GPX4) (AID 1845192); note: nearly all actives have a fitted effect of over 65% in size; for activity change, negative = inhibition: series mostly up to about 50 µM; % is set by controls: 0 for no effect and ±100 for the full control effect
Method in brief: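 GR-coupled assay: recombinant GPX4 preincubated 30 min with compound at room temperature; final 200 nM GPX4, 1 mM GSH, 0.5 mM cumene hydroperoxide, 0.5 mM NADPH, 100 nM GR, 0.01% BSA, pH 7.5 Tris. NADPH fluorescence (340/450 nm) read at 0 and 15 min.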

[3] = biological target: Luciferin 4-monooxygenase (Photinus pyralis) (UniProt P08659); assay: Primary firefly luciferase (FLuc) qHTS assay for identification of artifact compounds. (AID 1845220); settings: outcome: dose series up to 54.1 µM unless noted; note: nearly all actives have a fitted effect of over 60% in size;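 for activity change, negative = inhibition: series mostly up to about 54 µM; plate controls were DMSO vehicle for no effect and no enzyme for full effect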
Method in brief: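 D-luciferin and ATP (10 uM each, final) in Tris acetate buffer pH 7.6 were incubated with compounds for 15 min at room temperature. The reaction was started with 10 nM Photinus pyralis luciferase and luminescence read after 5 min. Percent inhibition was fitted to a 4-parameter Hill equation.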

[4] = Primary fluorescence-based thiol-reactive (MSTI) qHTS assay for identification of artifact compounds. (AID 1845221);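 note: series mostly up to about 54 µM; thiol-reactive compounds lower the probe fluorescence signal; nearly all actives have a fitted effect of over 65% in size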
Method in brief: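 In PBS pH 7.4 with 2% DMSO, each compound met 4 uM MSTI for one hour at ambient temperature, shielded from light, before fluorescence detection.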

[5] = system: Nanoluciferase (engineered Oplophorus gracilirostris luciferase); assay: Primary Nanoluciferase (NLuc) qHTS assay for identification of artifact compounds. (AID 1845222);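 note: series mostly up to about 54 µM; 0% = DMSO and -100% = no enzyme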
Method in brief: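 Diluted conditioned medium from NLuc-expressing S16 cells treated with compounds for 15 min at room temperature, then Nano-Glo substrate added; luminescence read after 5 min. Percent inhibition versus no-enzyme and DMSO controls fitted to 4-parameter Hill equation.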

[6] = Primary redox qHTS assay for identification of artifact compounds. (AID 1845223);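 note: 0% = DMSO and 100% = reference compound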
Method in brief: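 Amplex Red (25 uM) and HRP (250 mU/mL) in HBSS, with compounds for 15 min, then 250 uM DTT for 30 min, room temperature, dark. Fluorescence 525/598 nm read; normalized to DMSO and 10 uM DA3003; Hill fit.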

Chain of Phospholipid hydroperoxide glutathione peroxidase GPX4 (Homo sapiens) (P36969 whole entry, looked up): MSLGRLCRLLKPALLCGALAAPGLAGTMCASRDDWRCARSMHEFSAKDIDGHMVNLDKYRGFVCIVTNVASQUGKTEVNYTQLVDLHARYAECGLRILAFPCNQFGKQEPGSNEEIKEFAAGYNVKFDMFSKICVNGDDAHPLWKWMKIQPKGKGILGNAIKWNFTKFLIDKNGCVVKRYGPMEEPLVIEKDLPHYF
Chain of Glutathione peroxidase 1 (Homo sapiens) (P07203 whole entry, looked up): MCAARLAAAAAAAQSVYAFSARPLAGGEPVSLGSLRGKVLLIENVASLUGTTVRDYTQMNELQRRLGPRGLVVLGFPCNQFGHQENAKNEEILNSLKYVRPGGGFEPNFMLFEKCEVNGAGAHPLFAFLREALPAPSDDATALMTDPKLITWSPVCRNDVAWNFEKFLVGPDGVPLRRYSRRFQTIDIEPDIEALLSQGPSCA

Cc1cc(O)cc2c1O[C@](C)(CCC[C@H](C)CCC[C@H](C)CCCC(C)C)CC2
inactive: Potency [1] | Potency [2]

Cn1c(=O)c2c(ncn2CC2OCCO2)n(C)c1=O
inactive: Potency [1] | Potency [2] | outcome [3] | Potency [4] | outcome [5] | outcome [6]

CCOc1ccc2ccccc2c1C(=O)N[C@@H]1C(=O)N2[C@@H]1SC(C)(C)[C@@H]2C(=O)O
inactive: Potency [1] | Potency [2] | outcome [3] | Potency [4] | outcome [5]

Nc1ccc(S(=O)(=O)Nc2nccs2)cc1
inactive: Potency [1] | Potency [2] | outcome [3] | Potency [4] | outcome [5] | outcome [6]

CCN(CC)C(=O)Nc1ccc(OCC(O)CNC(C)(C)C)c(C(C)=O)c1 (stereo not given)
inactive: Potency [1] | outcome [3] | Potency [4] | outcome [5] | outcome [6]

CCCCOc1cc(C(=O)OCCN(CC)CC)ccc1N
inactive: Potency [1] | Potency [2] | outcome [3] | Potency [4] | outcome [5] | outcome [6]

Cc1cccc(Nc2cc(Cl)nc(SCC(=O)O)n2)c1C
inactive: Potency [1] | Potency [2] | outcome [3] | Potency [4] | outcome [6]

Cc1ccc2nc(N)[nH]c(=O)c2c1Sc1ccncc1
inactive: Potency [1] | outcome [3] | outcome [5] | outcome [6]

C[C@@H]1CN(c2c(F)c(F)c3c(=O)c(C(=O)O)cn(C4CC4)c3c2F)C[C@H](C)N1
inactive: Potency [1] | Potency [2] | activity change, negative = inhibition [3] 2.25% [at 11.6 µM] | activity change, negative = thiol reactive [4] -0.316% [at 11.5 µM] | activity, negative = inhibition [5] 4.03% [at 11.6 µM] | redox activity (% of DA3003) [6] -2.75% [at 11.5 µM]
